Source: the supplement of paper PMC11732987, “Enantioselective OTUD7B fragment discovery through chemoproteomics screening and high-throughput optimisation” (Communications Chemistry, 2025)

How the values were obtained:
Assay in all cases: log2 ratio of Biotin-Ahx-Ub-VS probe labelling (fragment/DMSO); higher = less target engagement (more negative = stronger competition), active = hit call of the paper (q ≤ 0.05, log2 ratio ≤ -1)
Details in all cases: compound concentration: 200 uM; treatment time: 3 h
USP34 = USP34 (UniProt Q70CQ2)
Chain of USP34 (Q70CQ2 whole entry, the tested form may be a part): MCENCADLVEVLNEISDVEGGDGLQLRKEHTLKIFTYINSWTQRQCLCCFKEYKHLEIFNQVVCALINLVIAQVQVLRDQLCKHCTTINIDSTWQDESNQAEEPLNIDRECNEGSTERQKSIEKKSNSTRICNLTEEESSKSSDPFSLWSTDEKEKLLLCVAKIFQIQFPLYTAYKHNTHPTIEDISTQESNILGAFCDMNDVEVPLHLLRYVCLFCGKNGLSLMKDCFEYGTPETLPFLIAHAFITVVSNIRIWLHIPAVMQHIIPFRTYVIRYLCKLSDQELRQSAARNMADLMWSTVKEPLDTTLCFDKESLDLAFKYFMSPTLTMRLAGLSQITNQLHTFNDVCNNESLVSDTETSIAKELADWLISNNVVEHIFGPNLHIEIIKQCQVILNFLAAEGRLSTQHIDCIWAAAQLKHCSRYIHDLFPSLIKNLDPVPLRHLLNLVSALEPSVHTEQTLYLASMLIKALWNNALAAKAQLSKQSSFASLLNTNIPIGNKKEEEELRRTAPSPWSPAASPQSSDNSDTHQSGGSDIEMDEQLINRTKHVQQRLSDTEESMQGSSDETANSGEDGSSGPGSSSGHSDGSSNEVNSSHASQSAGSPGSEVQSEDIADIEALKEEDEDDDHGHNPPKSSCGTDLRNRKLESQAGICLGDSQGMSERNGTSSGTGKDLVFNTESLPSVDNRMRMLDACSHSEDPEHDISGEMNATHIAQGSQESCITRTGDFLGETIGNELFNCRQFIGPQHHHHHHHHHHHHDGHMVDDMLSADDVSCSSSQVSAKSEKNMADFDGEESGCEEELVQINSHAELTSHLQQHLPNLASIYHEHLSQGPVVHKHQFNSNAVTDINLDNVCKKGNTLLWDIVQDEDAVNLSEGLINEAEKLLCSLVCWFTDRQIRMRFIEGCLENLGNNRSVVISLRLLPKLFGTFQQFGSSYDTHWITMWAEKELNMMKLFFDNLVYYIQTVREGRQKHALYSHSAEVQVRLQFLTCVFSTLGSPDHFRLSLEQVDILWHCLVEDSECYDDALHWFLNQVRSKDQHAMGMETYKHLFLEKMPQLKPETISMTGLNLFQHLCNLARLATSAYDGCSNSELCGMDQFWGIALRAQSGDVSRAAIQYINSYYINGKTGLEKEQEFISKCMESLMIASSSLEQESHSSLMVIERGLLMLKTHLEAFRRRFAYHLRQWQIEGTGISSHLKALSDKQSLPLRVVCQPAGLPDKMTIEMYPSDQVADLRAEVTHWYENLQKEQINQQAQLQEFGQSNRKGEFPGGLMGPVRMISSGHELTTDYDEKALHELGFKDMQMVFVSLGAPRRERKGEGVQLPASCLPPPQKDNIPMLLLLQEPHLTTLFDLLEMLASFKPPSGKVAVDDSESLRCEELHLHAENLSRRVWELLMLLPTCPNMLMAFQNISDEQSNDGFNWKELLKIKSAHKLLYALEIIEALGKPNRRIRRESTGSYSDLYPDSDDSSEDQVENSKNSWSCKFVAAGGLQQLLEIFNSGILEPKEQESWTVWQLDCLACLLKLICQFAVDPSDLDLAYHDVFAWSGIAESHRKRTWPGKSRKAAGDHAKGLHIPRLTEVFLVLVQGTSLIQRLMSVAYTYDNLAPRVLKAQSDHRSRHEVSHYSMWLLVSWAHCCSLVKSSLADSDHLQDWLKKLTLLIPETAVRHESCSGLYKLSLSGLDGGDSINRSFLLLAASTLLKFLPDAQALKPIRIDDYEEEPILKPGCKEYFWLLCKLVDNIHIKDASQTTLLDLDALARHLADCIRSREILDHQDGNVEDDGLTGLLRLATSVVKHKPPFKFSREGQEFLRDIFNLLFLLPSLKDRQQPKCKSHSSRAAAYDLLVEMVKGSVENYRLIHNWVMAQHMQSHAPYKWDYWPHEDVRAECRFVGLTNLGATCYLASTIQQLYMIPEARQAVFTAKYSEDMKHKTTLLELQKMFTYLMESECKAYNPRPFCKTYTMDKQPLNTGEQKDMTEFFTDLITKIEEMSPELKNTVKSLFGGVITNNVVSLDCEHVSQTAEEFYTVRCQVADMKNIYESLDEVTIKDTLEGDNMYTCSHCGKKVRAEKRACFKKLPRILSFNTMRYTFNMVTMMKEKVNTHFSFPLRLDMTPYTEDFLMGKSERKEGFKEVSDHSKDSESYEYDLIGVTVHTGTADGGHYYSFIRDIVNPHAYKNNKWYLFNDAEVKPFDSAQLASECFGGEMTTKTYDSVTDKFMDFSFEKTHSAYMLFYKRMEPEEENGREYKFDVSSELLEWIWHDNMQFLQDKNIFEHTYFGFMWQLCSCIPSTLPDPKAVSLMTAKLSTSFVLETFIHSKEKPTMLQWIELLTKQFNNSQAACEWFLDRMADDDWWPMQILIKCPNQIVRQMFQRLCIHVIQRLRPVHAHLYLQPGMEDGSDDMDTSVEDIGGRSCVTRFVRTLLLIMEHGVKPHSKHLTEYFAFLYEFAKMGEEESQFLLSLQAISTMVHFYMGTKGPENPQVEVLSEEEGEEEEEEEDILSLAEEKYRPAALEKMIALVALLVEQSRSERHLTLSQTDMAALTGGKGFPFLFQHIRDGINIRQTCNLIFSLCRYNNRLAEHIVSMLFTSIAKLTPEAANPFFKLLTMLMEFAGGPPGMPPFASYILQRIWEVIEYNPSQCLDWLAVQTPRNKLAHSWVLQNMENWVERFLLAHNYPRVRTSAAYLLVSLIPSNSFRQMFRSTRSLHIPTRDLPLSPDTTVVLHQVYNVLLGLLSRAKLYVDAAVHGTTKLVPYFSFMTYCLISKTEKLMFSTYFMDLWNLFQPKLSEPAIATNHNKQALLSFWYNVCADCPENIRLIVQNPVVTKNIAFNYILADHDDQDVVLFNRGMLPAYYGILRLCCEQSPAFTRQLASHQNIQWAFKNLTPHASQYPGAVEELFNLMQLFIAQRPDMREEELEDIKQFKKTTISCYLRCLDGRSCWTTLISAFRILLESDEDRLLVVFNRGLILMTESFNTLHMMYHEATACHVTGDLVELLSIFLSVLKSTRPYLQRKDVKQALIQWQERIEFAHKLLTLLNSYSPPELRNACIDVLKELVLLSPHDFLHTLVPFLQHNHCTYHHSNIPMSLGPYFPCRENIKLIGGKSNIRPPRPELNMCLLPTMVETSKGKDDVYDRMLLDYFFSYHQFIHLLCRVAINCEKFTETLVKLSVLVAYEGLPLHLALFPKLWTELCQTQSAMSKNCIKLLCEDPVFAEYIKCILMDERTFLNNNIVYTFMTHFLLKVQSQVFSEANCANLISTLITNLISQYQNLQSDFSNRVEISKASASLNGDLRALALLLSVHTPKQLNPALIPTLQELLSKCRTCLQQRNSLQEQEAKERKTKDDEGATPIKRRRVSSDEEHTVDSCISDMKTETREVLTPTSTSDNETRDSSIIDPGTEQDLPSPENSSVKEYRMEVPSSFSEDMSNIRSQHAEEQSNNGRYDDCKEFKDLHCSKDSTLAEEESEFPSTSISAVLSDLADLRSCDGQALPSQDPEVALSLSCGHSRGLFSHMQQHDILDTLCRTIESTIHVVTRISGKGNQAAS
Outline: (§1)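 Each value is an average log2 ratio of fragment to vehicle, tested by unpaired t-test. The underlying Spectronaut label-free quantities were global-median-normalised, and only proteins with ≥2 unique peptides were included. Triplicate HEK293T lysate samples (495 µg) were exposed to fragment at 200 µM or vehicle for 3 h, then to Biotin-Ahx-Ub-VS at 0.5 µM final for 1 h, before NeutrAvidin enrichment of labelled DUBs, LysC and trypsin digestion, and diaPASEF LC-MS/MS.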

USP36 = biological target: T1, USP36 (UniProt Q9P275)
T1 sequence (whole entry): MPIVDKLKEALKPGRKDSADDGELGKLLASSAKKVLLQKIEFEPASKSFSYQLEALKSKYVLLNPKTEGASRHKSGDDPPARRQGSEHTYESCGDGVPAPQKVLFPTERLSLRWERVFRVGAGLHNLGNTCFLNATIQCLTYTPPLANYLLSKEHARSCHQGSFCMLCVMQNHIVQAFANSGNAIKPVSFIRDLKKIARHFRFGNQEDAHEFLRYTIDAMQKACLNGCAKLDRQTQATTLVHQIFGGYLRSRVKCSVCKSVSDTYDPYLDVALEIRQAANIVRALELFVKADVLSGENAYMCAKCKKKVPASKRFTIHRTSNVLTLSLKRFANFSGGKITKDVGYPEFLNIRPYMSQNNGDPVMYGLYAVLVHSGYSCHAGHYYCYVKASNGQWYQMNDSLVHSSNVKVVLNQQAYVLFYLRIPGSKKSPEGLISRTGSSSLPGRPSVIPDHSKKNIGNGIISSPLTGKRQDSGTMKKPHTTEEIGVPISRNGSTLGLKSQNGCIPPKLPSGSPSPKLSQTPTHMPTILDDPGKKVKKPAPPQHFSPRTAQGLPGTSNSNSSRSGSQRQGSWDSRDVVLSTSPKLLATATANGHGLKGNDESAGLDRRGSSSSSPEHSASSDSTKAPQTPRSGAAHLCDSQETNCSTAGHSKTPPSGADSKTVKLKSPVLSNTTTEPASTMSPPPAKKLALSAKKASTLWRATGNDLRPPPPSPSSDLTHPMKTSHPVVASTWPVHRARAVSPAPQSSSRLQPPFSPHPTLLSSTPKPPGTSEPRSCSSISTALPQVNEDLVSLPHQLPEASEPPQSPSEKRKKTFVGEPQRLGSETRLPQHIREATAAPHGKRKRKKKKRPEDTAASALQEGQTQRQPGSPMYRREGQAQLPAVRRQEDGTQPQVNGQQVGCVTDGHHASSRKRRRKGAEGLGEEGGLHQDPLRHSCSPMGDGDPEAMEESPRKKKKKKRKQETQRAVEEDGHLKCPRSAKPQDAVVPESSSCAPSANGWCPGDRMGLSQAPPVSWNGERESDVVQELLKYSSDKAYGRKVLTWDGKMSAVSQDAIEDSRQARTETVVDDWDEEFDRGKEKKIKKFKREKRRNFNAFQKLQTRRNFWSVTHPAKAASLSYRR
Outline: as §1

USP38 = biological target: T2, USP38 (UniProt Q8NB14)
T2 sequence (whole entry): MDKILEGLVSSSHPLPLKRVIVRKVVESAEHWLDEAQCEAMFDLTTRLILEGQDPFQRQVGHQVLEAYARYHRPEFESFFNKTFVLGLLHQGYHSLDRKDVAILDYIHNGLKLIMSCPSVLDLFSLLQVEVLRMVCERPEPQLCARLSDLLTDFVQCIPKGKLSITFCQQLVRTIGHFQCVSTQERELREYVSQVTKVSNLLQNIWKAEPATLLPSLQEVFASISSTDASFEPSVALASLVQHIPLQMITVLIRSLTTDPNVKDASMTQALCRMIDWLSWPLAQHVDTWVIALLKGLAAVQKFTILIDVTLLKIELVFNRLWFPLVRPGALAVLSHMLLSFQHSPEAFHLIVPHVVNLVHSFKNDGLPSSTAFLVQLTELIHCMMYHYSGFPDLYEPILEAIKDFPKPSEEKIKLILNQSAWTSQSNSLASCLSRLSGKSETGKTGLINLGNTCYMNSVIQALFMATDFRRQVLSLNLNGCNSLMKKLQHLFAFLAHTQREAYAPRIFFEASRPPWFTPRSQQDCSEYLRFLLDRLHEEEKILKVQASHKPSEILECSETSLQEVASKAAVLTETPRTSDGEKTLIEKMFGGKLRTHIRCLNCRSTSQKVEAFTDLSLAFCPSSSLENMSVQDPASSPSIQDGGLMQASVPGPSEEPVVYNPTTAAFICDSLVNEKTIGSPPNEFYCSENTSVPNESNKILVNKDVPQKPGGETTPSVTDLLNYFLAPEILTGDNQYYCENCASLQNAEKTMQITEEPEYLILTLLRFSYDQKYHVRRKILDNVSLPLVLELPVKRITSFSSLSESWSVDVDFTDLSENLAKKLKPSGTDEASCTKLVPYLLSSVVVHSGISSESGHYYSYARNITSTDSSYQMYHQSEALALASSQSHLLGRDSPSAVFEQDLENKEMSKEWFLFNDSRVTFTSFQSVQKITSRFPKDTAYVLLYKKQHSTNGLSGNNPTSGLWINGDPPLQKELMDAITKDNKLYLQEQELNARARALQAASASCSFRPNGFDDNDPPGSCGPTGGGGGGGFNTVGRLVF
Outline: as §1

USP39 = biological target: T3, USP39 (UniProt Q53GS9)
T3 sequence (whole entry): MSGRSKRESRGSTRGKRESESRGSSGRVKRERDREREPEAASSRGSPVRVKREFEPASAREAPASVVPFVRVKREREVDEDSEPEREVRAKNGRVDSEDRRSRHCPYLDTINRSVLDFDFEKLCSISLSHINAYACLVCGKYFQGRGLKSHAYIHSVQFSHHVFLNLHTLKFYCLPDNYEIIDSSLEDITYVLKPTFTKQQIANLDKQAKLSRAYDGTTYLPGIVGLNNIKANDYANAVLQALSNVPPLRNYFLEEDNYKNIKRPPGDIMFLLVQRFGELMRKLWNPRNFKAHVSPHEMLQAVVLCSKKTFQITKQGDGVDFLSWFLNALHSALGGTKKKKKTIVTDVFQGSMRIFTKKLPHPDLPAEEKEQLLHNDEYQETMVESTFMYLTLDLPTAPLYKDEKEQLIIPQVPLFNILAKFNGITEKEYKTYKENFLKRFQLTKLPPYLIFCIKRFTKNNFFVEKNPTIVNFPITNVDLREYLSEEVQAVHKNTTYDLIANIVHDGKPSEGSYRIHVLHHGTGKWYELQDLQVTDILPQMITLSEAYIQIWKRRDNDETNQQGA
Outline: as §1

USP4 = biological target: T4, USP4 (UniProt Q13107)
T4 sequence (whole entry): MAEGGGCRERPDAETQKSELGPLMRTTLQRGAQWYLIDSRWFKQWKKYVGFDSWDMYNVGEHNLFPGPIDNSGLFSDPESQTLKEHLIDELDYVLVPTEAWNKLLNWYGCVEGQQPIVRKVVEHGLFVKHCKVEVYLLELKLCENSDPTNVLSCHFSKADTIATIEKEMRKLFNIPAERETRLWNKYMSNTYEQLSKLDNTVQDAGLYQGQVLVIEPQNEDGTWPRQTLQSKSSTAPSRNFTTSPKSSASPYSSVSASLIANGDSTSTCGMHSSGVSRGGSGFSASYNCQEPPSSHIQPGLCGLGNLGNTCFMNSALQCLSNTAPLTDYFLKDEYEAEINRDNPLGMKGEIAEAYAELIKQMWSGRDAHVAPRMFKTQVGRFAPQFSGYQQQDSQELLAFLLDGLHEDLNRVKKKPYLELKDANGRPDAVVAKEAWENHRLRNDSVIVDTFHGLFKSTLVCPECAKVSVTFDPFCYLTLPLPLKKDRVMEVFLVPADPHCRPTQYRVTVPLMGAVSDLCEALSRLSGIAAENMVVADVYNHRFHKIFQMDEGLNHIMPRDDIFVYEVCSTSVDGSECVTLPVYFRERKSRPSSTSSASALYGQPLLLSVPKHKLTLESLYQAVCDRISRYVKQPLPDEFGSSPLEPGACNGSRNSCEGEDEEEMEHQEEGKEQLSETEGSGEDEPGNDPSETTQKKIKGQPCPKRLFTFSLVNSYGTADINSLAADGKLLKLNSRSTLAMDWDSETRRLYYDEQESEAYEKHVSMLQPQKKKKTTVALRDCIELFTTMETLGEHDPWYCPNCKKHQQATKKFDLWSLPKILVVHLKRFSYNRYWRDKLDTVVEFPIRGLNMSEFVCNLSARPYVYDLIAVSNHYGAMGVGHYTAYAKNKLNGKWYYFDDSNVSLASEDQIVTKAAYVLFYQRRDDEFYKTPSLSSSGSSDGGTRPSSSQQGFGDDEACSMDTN
Outline: as §1

Measured: log2 ratio of Biotin-Ahx-Ub-VS probe labelling

O=C(CCl)NCCC1COCCO1 (stereo not given)
inactive: USP34 -0.0886 | USP36 -0.0548 | USP38 -0.0125 | USP39 0.0236 | USP4 -0.00705
